Out of some 390,000 compounds screened, about 4,700 (1.2%) were called active. Inconclusive results (about 4%) are left out. Calls come from the whole dose curve; as a rule, active = well fitted inhibition curve with a large enough effect; inconclusive = small, poorly fitted or top-dose-only effect, or another doubt; inactive = no such curve, though single readings can be large or run the other way. The entries come from a sample that favours actives as a whole. A call without a number means that no potency is given here.
Molecular target: DNA polymerase eta (Homo sapiens) (UniProt Q9Y253)
Sequence (Q9Y253 whole entry, looked up): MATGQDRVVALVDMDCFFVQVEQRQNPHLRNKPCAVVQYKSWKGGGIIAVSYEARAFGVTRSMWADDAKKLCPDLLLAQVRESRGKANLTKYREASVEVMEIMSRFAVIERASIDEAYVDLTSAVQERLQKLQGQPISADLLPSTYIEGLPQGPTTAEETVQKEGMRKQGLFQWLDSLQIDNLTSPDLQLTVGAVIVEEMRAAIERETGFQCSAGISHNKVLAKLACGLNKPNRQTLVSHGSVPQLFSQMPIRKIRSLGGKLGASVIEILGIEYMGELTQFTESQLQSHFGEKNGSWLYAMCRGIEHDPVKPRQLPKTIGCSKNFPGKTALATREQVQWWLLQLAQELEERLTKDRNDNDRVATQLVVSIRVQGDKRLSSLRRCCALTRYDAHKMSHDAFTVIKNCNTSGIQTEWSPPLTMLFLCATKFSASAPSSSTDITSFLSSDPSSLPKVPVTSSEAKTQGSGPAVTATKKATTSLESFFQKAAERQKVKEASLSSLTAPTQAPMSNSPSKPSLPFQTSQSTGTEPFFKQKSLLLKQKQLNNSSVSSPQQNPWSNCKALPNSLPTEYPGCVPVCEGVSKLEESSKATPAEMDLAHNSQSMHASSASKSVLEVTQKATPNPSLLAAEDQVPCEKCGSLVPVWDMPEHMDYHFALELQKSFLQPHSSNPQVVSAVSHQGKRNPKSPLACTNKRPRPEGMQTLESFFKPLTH
Test: qHTS for Inhibitors of Polymerase Eta
Settings: recombinant Pol eta, fluorescent DNA replication assay; series mostly up to 114 µM
Source text: The Y-family of DNA polymerases, such as Pol eta, are specifically involved in DNA repair. Pol eta copies undamaged DNA with a lower fidelity than other DNA-directed polymerases. However, it accurately replicates UV-damaged DNA; when thymine dimers are present, this polymerase inserts the complementary nucleotides in the newly synthesized DNA, thereby bypassing the lesion and suppressing the mutagenic effect of UV-induced DNA damage. […] Thus, while pol eta's (and most likely iota's) normal function is to protect humans against the deleterious consequences of DNA damage, under certain conditions they can have deleterious effects on human health. As a consequence, we propose to utilize a high throughput replication assay to identify small molecule inhibitors of pol eta. In a collaboration between the National Institute of Child Health & Human Development (NICHD) and NIH Chemical Genomics Center, a high-throughput, fluorescent screen was developed to screen the NIH Molecular Libraries Small Molecule Repository (MLSMR). This screen is used to identify inhibitors of pol eta. NIH Chemical Genomics Center [NCGC] NIH Molecular Libraries Probe Centers Network [MLPCN] MLPCN Grant: MH090825 Assay Submitter (PI): Roger Woodgate, NICHD)
Three microliters of reagents (buffer in column 3 and 4 as negative control and 10 nM Pol eta in columns 1, 2, and 5-48) were dispensed into a 1,536-well black solid-bottomed plate. Compounds (23 nL) were transferred via Kalypsys pin tool equipped with 1536-pin array. The plates were then incubated for 15 min at room temperature, and 1 µL substrate (50 nM final concentration) was added to start the reaction and kinetically read twice at 0 min and 10 min on the Viewlux reader
Potency is the fitted concentration of half-maximal effect.

Row | SMILES | Potency
1 | Cc1ccc(CN2CCCC(C(=O)c3ccc4c(c3)OCO4)C2)cc1C (stereo not given) | inactive
2 | CC(=O)c1c(O)n(C2CCCCCC2)c(=O)[nH]c1=O | inactive
3 | Cc1ccnc(-n2c(C)cc(/C=C3\C(=O)NC(=S)N(C)C3=O)c2C)c1 | inactive
4 | c1ccc2c(c1)[I+]c1ccccc1-2 | inactive
5 | O=C(Nc1ccc(Cl)cc1C(=O)c1ccccc1)c1cc(Cl)cc(Cl)c1 | inactive
6 | COc1ccc(C(=O)CC2C(=O)N(C)C(=O)N(C)C2=O)cc1 | inactive
7 | CCN(CC)C(=O)c1ccc(NC(=O)c2sccc2-c2ccccc2)cc1 | inactive
8 | CC1=C(C(=O)Nc2ccccc2)SCCO1 | inactive
9 | COc1ccc(C2C=C(C)Oc3c2c(=O)oc2ccccc32)cc1OC (stereo not given) | inactive
10 | CCOC(=O)C1=C(C)OC(N)=C(C(=O)OC)C12C(=O)Nc1ccc(Br)cc12 (stereo not given) | inactive
11 | C=CC12CN(C)[C@@H]3C4CO[C@H](C[C@H]41)[C@]1(C(=O)Nc4ccccc41)[C@@H]32 (stereo not given in full) | inactive
12 | CCOc1ccc(-c2cc(C)n3nc(C(=O)Nc4ccc(C)c(C)c4)cc3n2)cc1 | 70.8 µM (active)
13 | C[C@@H]1C[C@@H]2O[C@H]2/C=C\C=C\C(=O)Cc2c(Cl)c(O)cc(O)c2C(=O)O1 | 10 µM (active)
14 | CN(C)/C=C(\C=[N+](C)C)c1[nH]ncc1[N+](=O)[O-] | inactive
15 | COC(=O)C(O)(c1ccc(NC(=O)c2ccco2)c(OC)c1)C(F)(F)F (stereo not given) | inactive
16 | Nc1ccc([N+](=O)[O-])cc1 | inactive
17 | O=C(O)C1C2CCC(O2)C1C(=O)O (stereo not given) | inactive
18 | CN1CCN(/N=C/c2c[nH]c3ccccc23)CC1 | inactive
19 | Cc1ccc(-n2c(C)cc(/C=C3\C(=O)NC(=O)N(C)C3=O)c2C)cc1C | 11.2 µM (active)
20 | c1cc2c(cc1C1OCC3C(c4ccc5c(c4)OCO5)OCC13)OCO2 (stereo not given) | inactive
21 | CCc1ccc(OCC(=O)N2CCN(CC(=O)Nc3ccccc3Cl)CC2)cc1 | inactive
22 | Cc1cc(C(=O)OCC(=O)Nc2c(F)cccc2F)c(C)n1C1CC1 | inactive
23 | O=C(CCCn1c(=O)[nH]c2cc(Cl)ccc2c1=O)N1CCC2(CC1)OCCO2 | inactive
24 | COC(=O)C1=C(c2cc3ccccc3s2)C[C@@H]2CC[C@H]1N2C(=O)NC(C)C | inactive
25 | COc1cccc(OC)c1C(=O)NC(=S)N1C[C@H]2C[C@H](C1)c1cccc(=O)n1C2 | inactive

Row | SMILES | Potency
26 | CN(C)c1ccc(/C=C2\CC3C4CC=C5CC(O)CCC5(C)C4CCC3(C)C2=O)cc1 (stereo not given) | inactive
27 | O=C1NC(=O)N(Cc2ccco2)C(=O)/C1=C\c1cccn1CCOc1ccccc1 | 79.4 µM (active)
28 | Cc1ccc(P(=S)(c2ccc(C)o2)N2CCOCC2)o1 | inactive
29 | O=C1NC(=O)N(CCc2ccc(F)cc2)C(=O)/C1=C/C=C/c1ccccc1 | 50.1 µM (active)
30 | O=C1NC(=O)N(c2ccc(F)cc2)C(=O)/C1=C/c1ccc2c(c1)CCCN2Cc1ccccc1 | 20 µM (active)
31 | Cc1ccc(-n2c(/C=C/c3cccc(C(F)(F)F)c3)nc3ccccc3c2=O)cc1 | inactive
32 | O=C1NC(=O)C(C/C=C/c2ccccc2)C(=O)N1 | inactive
33 | COc1cccc(CN2CCCC(C(=O)c3ccccc3SC)C2)c1O (stereo not given) | inactive
34 | Fc1cccc(F)c1CN1CCN(Cc2c(F)cccc2F)CC1 | inactive
35 | CC(=O)N1CN2CN(C(C)=O)CC(C(=O)c3ccc(Br)cc3)(C2)C1 | inactive
36 | Cc1cc(/C=C2/C(=O)NC(=O)N(Cc3ccco3)C2=O)c(C)n1-c1ccc(C(=O)O)cc1 | 17.8 µM (active)
37 | COC(=O)C1=C(c2ccc(OCc3ccccc3)cc2)C[C@@H]2CC[C@H]1N2C(=O)NCc1ccc(Cl)cc1 | inactive
38 | CCC1(CC(C)c2ccccc2)C(=O)NC(=O)NC1=O (stereo not given) | inactive
39 | CCOC(=O)C1SC2(C(F)(F)C(F)F)CC1(O)c1c(c(OC)c3occc3c1OC)O2 (stereo not given) | inactive
40 | Cn1c(O)c(C=NCCN2CCNCC2)c(=O)n(C)c1=O | inactive
41 | CC1=C(C(=O)Nc2ccccc2)S(=O)(=O)CCO1 | inactive
42 | Cn1cc(C(=O)OCC(=O)N2CCCC2)c2ccccc21 | inactive
43 | Cc1c(C(=O)O)cccc1-n1c(C)cc(/C=C2\C(=O)NC(=O)N(c3ccc4c(c3)OCO4)C2=O)c1C | 5.01 µM (active)
44 | Cn1c(O)c(C=Nc2ccc3c(c2)CCC3)c(=O)n(C)c1=O | inactive
45 | CCN1CCN(c2nc3c(c(=O)[nH]2)CCC3)CC1 | inactive
46 | CC(=NC1CCN(Cc2ccccc2)CC1)c1c(O)n(C)c(=O)n(C)c1=O | inactive
47 | Cc1c(Oc2cc(NN3CCCCC3)c([N+](=O)[O-])cc2[N+](=O)[O-])cccc1[N+](=O)[O-] | inactive
48 | CC(C)c1ccc(OCC(=O)N2CCN(C)CC2)c(Br)c1 | inactive
49 | CC1CCCN1CCC(C(N)=O)(c1ccccc1)c1ccccc1 (stereo not given) | inactive
50 | Cc1cc2ccccn2c1C(C[N+](=O)[O-])c1c(F)cccc1Cl (stereo not given) | inactive

Row | SMILES | Potency
51 | CCN(N=Nc1nonc1OC)c1nonc1OC | inactive
52 | COc1ccc(N2C(=O)/C(=C/c3ccco3)C(=O)NC2=S)cc1 | 1.12 µM (active)
53 | c1ccc2sc(N3CCNCC3)nc2c1 | inactive
54 | Cc1cccc(OP(=O)(Oc2cccc(C)c2)OC(c2ccccc2)C(F)(F)F)c1 (stereo not given) | inactive
55 | CC[N+](CC)(CC)CCCCCCCCCC[N+](CC)(CC)CC | inactive
56 | CN1CCc2nc(SC(C(=O)O)c3ccccc3)c(C#N)c(-c3cccs3)c2C1 (stereo not given) | 31.6 µM (active)
57 | CC(=O)NBr | inactive
58 | C[C@@H]1CC[C@@]2(OC1)O[C@H]1C[C@H]3[C@@H]4CC=C5C[C@@H](O)[C@H](O)C[C@]5(C)C4CC[C@]3(C)[C@H]1[C@@H]2C (stereo not given in full) | 89.1 µM (active)
59 | COc1ccc(-n2c(O)c(C(C)=Nc3ccc4c(c3)CCC4)c(=O)[nH]c2=O)cc1 | inactive
60 | Cc1cccc(N2C(=O)NC(=O)/C(=C\c3cnn(-c4ccccc4)c3)C2=O)c1 | 20 µM (active)
61 | O=C1NC(=O)N(c2ccccc2)C(=O)/C1=C/c1ccc([N+](=O)[O-])s1 | 10 µM (active)
62 | Cc1cccc(NC(=O)OC2CN3CCC2CC3)c1 (stereo not given) | inactive
63 | O=C1NC(=O)N(Cc2ccco2)C(=O)/C1=C\c1ccc(-c2ccc(F)cc2)o1 | 25.1 µM (active)
64 | C[C@H]1CN([C@@H](C)CO)C(=O)CCCn2nncc2CO[C@H]1CN(C)C(=O)Oc1ccccc1 | inactive
65 | CN(C)S(=O)(=O)c1cc(C(=O)N2CCC(C(=O)O)(c3ccccc3)CC2)ccc1Cl | inactive
66 | CN1C2C=C(N(C(=O)c3ccc(Cl)cc3)c3ccccc3)CC1CC2 (stereo not given) | inactive
67 | CCCCN1C2CCC1CC(OC(c1ccc(F)cc1)c1ccc(F)cc1)C2 (stereo not given) | inactive
68 | COc1cccc(N2C(=O)NC(=O)/C(=C\c3ccc([N+](=O)[O-])s3)C2=O)c1 | 17.8 µM (active)
69 | COC(=O)N(c1ccc(OC)cc1)P1(=S)OCCC(C)O1 (stereo not given) | inactive
70 | CN(c1ccccc1)c1ccc([N+](=O)[O-])c2nonc12 | inactive
71 | CCN1C(=O)NC(=O)C2(CCCC2)C1=O | inactive
72 | C=CCN(CC=C)C(=O)Nc1ccc(OCC)cc1 | inactive
73 | CCOC(=O)c1ncn2c1[C@@H]1CCCN1C(=O)c1cc(OC)ccc1-2 | inactive
74 | COC(=O)C1=C(c2c(C)noc2C)C[C@@H]2CC[C@H]1N2C(=O)NCc1ccc2c(c1)OCO2 | inactive
75 | CCOC(=O)C(O)(c1ccc(N)c(OC)c1)C(F)(F)F (stereo not given) | inactive

Source: PubChem BioAssay AID588591 (National Center for Advancing Translational Sciences (NCATS), 2011)
